From PubChem BioAssay (NCI) come the findings set out here.

This is part of a sample that, as a whole, favours compounds with a hit. Of some 83,000 tested, about 20% had one in any assay.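 Each cell line was grown in a 96-well plate and treated with one concentration of compound for 48 hours. Values below 10 were considered active.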 Values without a mark were called inactive. Activity calls are given as the source filed them.

This assay has as its system MDA-MB-468 breast. Put plainly: NCI-60 one-dose screen, 48 h (100 = growth as untreated, 0 = no growth, -100 = all killed). The settings on record: 10 µM unless noted.
For `CC(=O)OCC(OC(C)=O)C(OC(C)=O)C(OC(C)=O)C(OC(C)=O)C(/C=N/Nc1ccccc1)=N/Nc1ccccc1` (stereo not given), the growth was 46.4%.

Take `Cc1ccc(S(=O)(=O)Nc2c(Br)cc(Br)cc2C(N)=O)cc1`: the growth is 102%.

Take `Nc1nc2c(c(-c3nc(N)nc4c3CCc3ccccc3-4)n1)CCc1ccccc1-2`: the growth was 112%.

Consider `NS(=O)(=O)c1ccc(N2N=C(c3ccc(Br)cc3)CC2c2cn(-c3ccccc3)nc2-c2ccc(Cl)cc2)cc1` (stereo not given), for which the growth was 112%.

Consider `COc1cccc(C(=O)NNc2nc(N3CCOCC3)nc(N3CCN(C(c4ccccc4)c4ccccc4)CC3)n2)c1`, for which the growth was 61.7%.

On to `CCCC1OC(c2ccc(C(C)C)cc2)OCC1CC` (stereo not given), for which the growth is 97.6%.

For the compound `O=[N+]([O-])c1ccc2c(N=Nc3ccc4ccccc4c3O)c(O)cc(S(=O)(=O)O)c2c1`, the growth is 106%.

With `O=c1cc/c(=N\Nc2ccccc2)c(=O)/c1=N/Nc1ccccc1`, the growth is 106%.

As to `NNC(=O)Oc1c(Cl)cc(Cl)cc1[N+](=O)[O-]`, the growth was 112%.

Consider `Clc1ccc2c(NCCNc3nc(-c4ccccc4)cc(-c4ccccc4)n3)ccnc2c1`, for which the growth was -53.8% (active).

As to `COC1C(OC(N)=O)C(O)C(Oc2ccc3c(O)c(NC(=O)c4ccc(O)c(CC=C(C)C)c4)c(=O)oc3c2C)OC1(C)C` (stereo not given), the growth is 89%.

On to `COc1cc(/C=N\NC(=O)c2ccc3nc(-c4ccc(Br)cc4)[nH]c3c2)cc(OC)c1OC`, for which the growth was 37.2%.

Turning to `C[Si](C)(C)Cc1ccccc1`, the growth is 104%.

With `COC(=O)c1ccc(NC(=O)Nc2ccc(C(=O)OC)cc2)cc1`, the growth is 97.9%.

Regarding `Cn1ncc2ccc(-c3nc(-c4ccccc4)[nH]c3-c3n[nH]c(=O)n3C3CC3)cc21`, the growth was 104%.

As to `Nc1c(C(=O)Nc2cccc(Cl)c2)sc2ncc(Cl)cc12`, the growth was 95.3%.

`c1ccc(Nc2ncc3c(n2)-c2cccn2CC3)cc1`: the growth was 4.29% (active).

As for `CC(C)c1c(C(=O)c2ccccc2)c(-c2ccccc2)c(-c2ccc(F)cc2)n1CC[C@@H](O)C[C@@H](O)CC(=O)O`, the growth is 39.2%.

As to `Cc1nc2cc(Nc3nc(Nc4ccc(F)cc4)nc(-c4cccs4)n3)ccc2n1Cc1ccccc1`, the growth is 33.2%.

`COc1ccc(-c2ccc(-c3ccc(C(=N)N)cn3)o2)cc1`: the growth is 48.7%.

Regarding `COc1cccc(CCC2CCCN(c3cc(C)nc(N)n3)C2)c1` (stereo not given), the growth is 26.1%.

Regarding `C#CCOC(=O)C(N)CSSCC(N)C(=O)O` (stereo not given), the growth was 109%.

Take `Cn1cnc([N+](=O)[O-])c1/C=C1\Oc2ccc(Br)cc2C1=O`: the growth is 80.9%.

As for `Cc1ccc(OC(=O)c2ccccc2)cc1`, the growth is 107%.

Turning to `COc1ccc2nc3nc4ccc[nH]c4cc3c2c1`, the growth is -36.6% (active).

As for `Cc1ccc2c(C(C[N+](=O)[O-])c3ccco3)c(-c3ccccc3)[nH]c2c1` (stereo not given), the growth was 8.5% (active).

Consider `CN1CCN(CCOc2cc(OC3CCOCC3)c3c(Nc4c(Cl)ccc5c4OCO5)ncnc3c2)CC1`, for which the growth was 25.8%.

Turning to `CCN(Cc1ccc(Cl)c(Cl)c1)c1ccc2nc(N)nc(N)c2c1C`, the growth was -84.2% (active).

Turning to `N#C/C(=C\c1ccc(Cl)cc1Cl)C(=O)Nc1ncc(Cc2ccc(Cl)c(Cl)c2)s1`, the growth is 88.6%.

With `CCCC(C)(C)COC(=O)c1cccc(N)c1`, the growth is 109%.

`CC1(C)N=C(N)N=C(N)N1c1ccc(CCc2ccccc2)c(Cl)c1`: the growth is -28.3% (active).

With `Clc1ccc(-c2nc(-c3c[nH]c4ncccc34)cs2)cc1`, the growth is 80.2% [100 µM].

As for `O=C(NC1CCCC1)c1ccc(N2CCC(NCc3cccc(C(F)(F)F)c3)CC2)cc1`, the growth was 77.7%.

Regarding `CCCn1nc(-c2ccccc2)c2c(-c3ccccc3)onc2c1=O`, the growth is 43.6%.

With `OCCCC1CCN(C(Cc2ccccc2)c2ccccc2)CC1` (stereo not given), the growth was 95.2%.

Take `NC1=NC(c2ccccc2)N=C(Nc2ccccc2)N1` (stereo not given): the growth was 9.95% (active).

As to `COc1ccc(-c2nsc3c2NC(=O)CC3c2cccc(F)c2)cc1` (stereo not given), the growth is 19.7%.

For `COc1ccc(C2=NN(C(=O)c3cc(OC)c(OC)c(OC)c3)C(c3ccc(Cl)cc3)C2)cc1OC` (stereo not given), the growth is 9.76% (active).

Take `COc1ccc(/C=C/C(=O)c2ccc(NC(=O)CN3CCN(c4cc5c(cc4F)c(=O)c(C(=O)O)cn5C4CC4)CC3)cc2)cc1`: the growth was 99.1%.

Take `COc1nccc2cc3c(=O)n4c(cc5ccccc54)c(=O)n3c12`: the growth is 89.4%.
